Results published in PubChem BioAssay (Tox21).
Inconclusive results are not listed. Activity calls are given as the source filed them. Unless noted, the call rests on the fitted dose curve.

Columns and labels:
[1] = qHTS assay to identify small molecule agonists of the sonic hedgehog signaling (Shh) pathway (AID 1259368); further: series mostly up to about 92 µM; nearly all actives have a fitted effect of over 15% in size
How it was run: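 NIH/3T3-derived 3T3Gli1-Luc cells carrying a stably integrated Gli1 response element–firefly luciferase reporter were plated, left 4 hr at 37 C, then given compounds in DMSO for 24 hr. Luminescence was read 30 min after adding luciferase reagent.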

[2] = qHTS assay to identify small molecule antagonists of the sonic hedgehog signaling (Shh) pathway (AID 1259369); further: nearly all actives have a fitted effect of over 45% in size
How it was run: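 NIH/3T3-derived 3T3Gli1-Luc cells with stably integrated Gli1-Luc reporter were preincubated 4hr at 37 C, then given compounds in DMSO plus Shh conditioned medium and incubated 24hr. Firefly luciferase luminescence read after 30min reagent at room temperature.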

[3] = target: Estrogen receptor beta (Homo sapiens) (UniProt Q92731); assay: qHTS assay to identify small molecule agonists of the estrogen receptor beta (ER-beta) signaling pathway (AID 1259377; active means well fitted activation curve with a large enough effect in the signal ratio in the repeat runs, not every such curve was filed as active; the % refers to the signal ratio)
Chain of Estrogen receptor beta (Homo sapiens) (Q92731 whole entry, looked up): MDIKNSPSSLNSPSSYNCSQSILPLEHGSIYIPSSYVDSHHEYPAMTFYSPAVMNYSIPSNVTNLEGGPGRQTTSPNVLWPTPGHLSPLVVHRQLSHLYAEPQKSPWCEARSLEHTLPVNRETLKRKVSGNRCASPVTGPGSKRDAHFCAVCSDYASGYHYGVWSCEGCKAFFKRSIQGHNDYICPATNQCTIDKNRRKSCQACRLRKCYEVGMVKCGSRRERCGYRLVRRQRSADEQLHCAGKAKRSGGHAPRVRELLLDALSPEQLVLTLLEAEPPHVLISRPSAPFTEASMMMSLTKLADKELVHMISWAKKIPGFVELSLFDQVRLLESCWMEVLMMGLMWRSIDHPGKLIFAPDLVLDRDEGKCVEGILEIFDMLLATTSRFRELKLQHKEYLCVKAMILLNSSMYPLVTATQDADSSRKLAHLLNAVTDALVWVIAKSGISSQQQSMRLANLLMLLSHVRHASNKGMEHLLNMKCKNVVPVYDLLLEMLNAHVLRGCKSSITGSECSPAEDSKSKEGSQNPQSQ
How it was run: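 Read-out: beta-lactamase FRET fluorescence. Cell line: ER-beta-UAS-bla HEK293T in 2% charcoal-stripped FBS. Exposure: 16 hr at 37C. Substrate step: 2 h at room temperature.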

[4] = target: Estrogen receptor beta (Homo sapiens) (UniProt Q92731); assay: qHTS assay to identify small molecule antagonists of the estrogen receptor beta (ER-beta) signaling pathway (AID 1259378; active means well fitted inhibition curve with a large enough effect in the signal ratio in the repeat runs, not every such curve was filed as active; the % refers to the signal ratio)
How it was run: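 Antagonist mode: compounds added to beta-lactamase reporter HEK293T ER-beta-UAS cells stimulated with E2 (1nM final), 16 hr at 37C. LiveBLAzer B/G FRET substrate, 2 hours room temperature, fluorescence read-out.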

[5] = qHTS assay to identify small molecule agonists of the androgen receptor (AR) signaling pathway in the presence of an antagonist - cell viability counter screen (AID 1259379; active means well fitted curve in the direction sought with a large enough effect in the repeat runs; an effect the other way counts as inactive or inconclusive; further: series mostly up to about 92 µM; nearly all actives have a fitted effect of over 25% in size)
How it was run: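 MDA-kb2 human breast carcinoma cells (stable MMTV-luciferase, AR/GR responsive) were seeded 3,000 cells/well, pre-incubated 5 hr at 37C without CO2, then given 3.0uM nilutamide and compounds at 15 concentrations for 16 hr. Viability was read by CellTiter-Fluor fluorescence.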

[6] = qHTS assay to identify small molecule agonists of the estrogen receptor beta (ER-beta) signaling pathway - cell viability counter screen (AID 1259380; active means well fitted curve in the direction sought with a large enough effect in the repeat runs; an effect the other way counts as inactive or inconclusive; further: nearly all actives have a fitted effect of over 30% in size)
How it was run: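 ER-beta-UAS-bla HEK293T cells in medium with 2% charcoal-stripped FBS were preincubated 6 hr at 37C, dosed with compound in DMSO for 16 hr, then after the bla read, CellTiter-Glo was added for 30 min at room temperature; luminescence recorded.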

[7] = target: Androgen receptor (Homo sapiens) (UniProt P10275); assay: qHTS assay to identify small molecule agonists of the androgen receptor (AR) signaling pathway in the presence of an antagonist (AID 1259381); further: nearly all actives have a fitted effect of over 15% in size
Chain of Androgen receptor (Homo sapiens) (P10275 whole entry, looked up): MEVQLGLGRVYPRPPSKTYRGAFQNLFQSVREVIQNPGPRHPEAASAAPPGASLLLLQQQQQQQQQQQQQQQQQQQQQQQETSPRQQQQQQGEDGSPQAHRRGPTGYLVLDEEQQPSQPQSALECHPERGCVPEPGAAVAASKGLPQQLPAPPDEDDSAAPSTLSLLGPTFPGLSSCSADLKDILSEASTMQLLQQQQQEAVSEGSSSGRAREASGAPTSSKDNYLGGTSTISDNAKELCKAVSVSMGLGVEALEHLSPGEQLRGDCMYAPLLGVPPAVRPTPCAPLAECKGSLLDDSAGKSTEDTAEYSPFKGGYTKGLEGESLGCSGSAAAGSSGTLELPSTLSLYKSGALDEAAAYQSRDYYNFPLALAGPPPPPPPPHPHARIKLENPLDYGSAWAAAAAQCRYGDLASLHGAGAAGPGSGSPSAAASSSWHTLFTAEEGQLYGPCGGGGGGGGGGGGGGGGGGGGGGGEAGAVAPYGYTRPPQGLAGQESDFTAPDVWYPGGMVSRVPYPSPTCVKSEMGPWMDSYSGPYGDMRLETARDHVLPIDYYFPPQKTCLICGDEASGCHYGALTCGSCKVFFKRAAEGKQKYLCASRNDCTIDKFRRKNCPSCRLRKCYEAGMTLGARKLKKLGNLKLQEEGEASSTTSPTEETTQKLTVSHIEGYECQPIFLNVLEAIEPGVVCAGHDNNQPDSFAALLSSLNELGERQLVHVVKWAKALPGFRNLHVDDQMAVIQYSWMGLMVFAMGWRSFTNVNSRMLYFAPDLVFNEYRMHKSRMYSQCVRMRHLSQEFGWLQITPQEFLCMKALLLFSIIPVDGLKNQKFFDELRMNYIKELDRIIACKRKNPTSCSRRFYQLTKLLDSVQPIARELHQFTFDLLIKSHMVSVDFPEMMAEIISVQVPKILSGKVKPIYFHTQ
How it was run: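 MDA-kb2 human breast carcinoma cells carrying an MMTV-luciferase reporter (AR- and GR-responsive) were treated with compounds at 15 concentrations plus 3.0uM final nilutamide for 16hr at 37C without CO2; luminescence was read after ONE-Glo addition.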

[8] = qHTS assay to identify small molecule antagonists of the estrogen receptor beta (ER-beta) signaling pathway - cell viability counter screen (AID 1259382; active means well fitted curve in the direction sought with a large enough effect in the repeat runs; an effect the other way counts as inactive or inconclusive;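 further: HEK293T cells carrying ER-beta-UAS-bla reporter stimulated with estradiol; series mostly up to about 92 µM; nearly all actives have a fitted effect of over 55% in size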)
How it was run: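 ER-beta-UAS-bla HEK293T cells (2,000/well, 2% charcoal-stripped FBS) were pre-incubated 6 hr at 37C, then given compound plus 1nM final 17-beta-estradiol for 16 hr. Viability was read in the same wells by CellTiter-Glo luminescence after 30 min at room temperature.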

[9] = target: Estrogen receptor (Homo sapiens) (UniProt P03372); assay: qHTS assay to identify small molecule agonists of the estrogen receptor alpha (ER-alpha) signaling pathway in the presence of an antagonist (AID 1259383); further: top concentration of the series differs between compounds; nearly all actives have a fitted effect of over 15% in size
Chain of Estrogen receptor (Homo sapiens) (P03372 whole entry, looked up): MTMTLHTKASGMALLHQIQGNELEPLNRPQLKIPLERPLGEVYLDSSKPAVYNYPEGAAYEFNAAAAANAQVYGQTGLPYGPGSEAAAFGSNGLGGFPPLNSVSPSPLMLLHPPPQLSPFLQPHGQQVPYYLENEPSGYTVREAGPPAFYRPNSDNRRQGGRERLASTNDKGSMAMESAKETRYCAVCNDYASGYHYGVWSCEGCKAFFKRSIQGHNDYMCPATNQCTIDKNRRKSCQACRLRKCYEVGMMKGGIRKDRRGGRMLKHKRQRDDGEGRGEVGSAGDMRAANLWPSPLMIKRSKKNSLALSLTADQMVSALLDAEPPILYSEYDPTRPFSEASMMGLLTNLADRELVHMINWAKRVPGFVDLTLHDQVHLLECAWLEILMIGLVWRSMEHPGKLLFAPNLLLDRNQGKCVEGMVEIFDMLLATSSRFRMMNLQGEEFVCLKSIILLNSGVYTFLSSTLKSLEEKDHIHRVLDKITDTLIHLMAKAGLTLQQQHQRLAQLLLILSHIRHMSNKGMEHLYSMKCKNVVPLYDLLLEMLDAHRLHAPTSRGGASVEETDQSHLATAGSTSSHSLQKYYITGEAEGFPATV
How it was run: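 VM7Luc4E2 cells (endogenous full-length ER-alpha, 4×ERE-luciferase) were precultured 5 days in phenol red-free medium with 10% charcoal-stripped FBS, given 10.0nM ICI-182,780 (final), then treated with compounds at 15 concentrations for 22hr at 37C; luminescence read with ONE-Glo.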

[10] = qHTS assay to identify small molecule agonists or antagonists of the thyroid stimulating hormone receptor (TSHR) signaling pathway - wild type cell line counter screen (AID 1259384)
How it was run: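 Counter screen in untransfected Hek293: compounds (15-point titration, triplicate) plus phosphodiesterase inhibitor Ro20-1724 added after 18 h plating; 30 min RT. Intracellular cAMP via competitive d2/cryptate immunoassay, 1 h incubation.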

[11] = target: Thyrotropin receptor (Homo sapiens) (UniProt P16473); assay: qHTS assay to identify small molecule antagonists of the thyroid stimulating hormone receptor (TSHR) signaling pathway (AID 1259385); further: nearly all actives have a fitted effect of over 20% in size
Chain of Thyrotropin receptor (Homo sapiens) (P16473 whole entry, looked up): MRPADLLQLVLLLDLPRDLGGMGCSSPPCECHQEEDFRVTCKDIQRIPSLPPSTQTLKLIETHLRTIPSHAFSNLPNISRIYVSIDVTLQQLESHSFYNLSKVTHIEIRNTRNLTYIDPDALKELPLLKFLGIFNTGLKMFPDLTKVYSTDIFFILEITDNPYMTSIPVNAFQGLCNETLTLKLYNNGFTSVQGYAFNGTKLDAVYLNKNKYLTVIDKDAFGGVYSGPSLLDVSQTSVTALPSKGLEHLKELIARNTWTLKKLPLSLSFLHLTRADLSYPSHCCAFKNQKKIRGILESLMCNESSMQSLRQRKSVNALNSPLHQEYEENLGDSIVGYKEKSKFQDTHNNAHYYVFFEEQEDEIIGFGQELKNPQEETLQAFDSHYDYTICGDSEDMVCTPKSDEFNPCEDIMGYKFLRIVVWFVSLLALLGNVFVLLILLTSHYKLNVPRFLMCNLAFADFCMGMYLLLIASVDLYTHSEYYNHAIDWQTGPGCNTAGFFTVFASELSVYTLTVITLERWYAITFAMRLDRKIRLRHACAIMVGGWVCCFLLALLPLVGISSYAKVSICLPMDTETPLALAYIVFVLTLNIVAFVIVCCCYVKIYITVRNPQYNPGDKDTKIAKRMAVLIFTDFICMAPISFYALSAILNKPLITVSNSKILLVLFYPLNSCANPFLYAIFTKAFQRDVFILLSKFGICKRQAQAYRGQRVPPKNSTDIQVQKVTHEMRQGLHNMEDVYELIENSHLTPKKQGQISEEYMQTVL
How it was run: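 Antagonist mode: compound-treated TSHR-expressing HEK293 cells were stimulated with 1.5 ng/mL TSH (final) in presence of Ro20-1724 for 30 min at RT. HTRF cAMP detection after 1 h; each compound tested at 15 concentrations, triplicate.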

[12] = qHTS assay to identify small molecule agonists of the estrogen receptor alpha (ER-alpha) signaling pathway in the presence of an antagonist - cell viability counter screen (AID 1259386; active means well fitted curve in the direction sought with a large enough effect in the repeat runs; an effect the other way counts as inactive or inconclusive;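 further: series mostly up to about 92 µM; cells exposed to compounds for 22 h at 37 °C before the viability read; nearly all actives have a fitted effect of over 30% in size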)
How it was run: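 VM7Luc4E2 cells (endogenous full-length ER-alpha, 4×ERE-luciferase) were held 5 days in phenol red-free medium with 10% charcoal-stripped FBS, plated, then given 10.0nM ICI-182,780 and compounds at 15 concentrations for 22hr at 37C; viability read by CellTiter-Fluor fluorescence.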

[13] = target: Progesterone receptor (Homo sapiens) (UniProt P06401); assay: qHTS assay to identify small molecule agonists of the progesterone receptor (PR) signaling pathway (AID 1346784); further: nearly all actives have a fitted effect of over 30% in size
Chain of Progesterone receptor (Homo sapiens) (P06401 whole entry, looked up): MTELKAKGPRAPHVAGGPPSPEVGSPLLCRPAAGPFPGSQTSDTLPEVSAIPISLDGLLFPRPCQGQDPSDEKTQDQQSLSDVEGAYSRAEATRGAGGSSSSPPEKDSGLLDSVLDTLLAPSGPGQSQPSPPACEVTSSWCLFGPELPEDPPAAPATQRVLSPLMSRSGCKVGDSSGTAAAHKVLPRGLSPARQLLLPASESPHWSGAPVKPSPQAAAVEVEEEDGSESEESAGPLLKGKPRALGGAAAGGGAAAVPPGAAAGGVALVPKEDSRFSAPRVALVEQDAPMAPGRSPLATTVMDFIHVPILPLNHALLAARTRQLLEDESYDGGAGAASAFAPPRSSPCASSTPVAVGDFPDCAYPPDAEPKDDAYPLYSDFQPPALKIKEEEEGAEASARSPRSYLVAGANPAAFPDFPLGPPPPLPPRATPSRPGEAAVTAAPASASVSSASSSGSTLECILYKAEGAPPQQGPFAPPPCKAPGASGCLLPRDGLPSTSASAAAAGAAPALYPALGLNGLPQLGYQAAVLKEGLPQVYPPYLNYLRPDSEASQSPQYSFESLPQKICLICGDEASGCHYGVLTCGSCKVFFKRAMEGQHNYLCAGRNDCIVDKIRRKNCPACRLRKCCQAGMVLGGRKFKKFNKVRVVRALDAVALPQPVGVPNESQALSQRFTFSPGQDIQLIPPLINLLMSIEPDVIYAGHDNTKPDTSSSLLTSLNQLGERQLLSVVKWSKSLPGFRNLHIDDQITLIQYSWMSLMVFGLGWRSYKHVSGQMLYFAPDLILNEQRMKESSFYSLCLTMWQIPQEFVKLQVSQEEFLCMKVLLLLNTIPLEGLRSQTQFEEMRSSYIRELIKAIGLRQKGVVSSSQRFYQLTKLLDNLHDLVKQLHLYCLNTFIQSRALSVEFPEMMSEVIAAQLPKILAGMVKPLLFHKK
How it was run: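 Compounds were tested for PR agonism in HEK 293T cells bearing a beta-lactamase gene under UAS control. Treatment lasted 16 hr at 37C; signal came from fluorescence of a FRET substrate.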

[14] = target: Progesterone receptor (Homo sapiens) (UniProt P06401); assay: qHTS assay to identify small molecule antagonists of the progesterone receptor (PR) signaling pathway (AID 1346795; active means well fitted inhibition curve with a large enough effect in the signal ratio in the repeat runs, not every such curve was filed as active; the % refers to the signal ratio)
How it was run: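 In HEK293T cells bearing the PR-UAS-bla reporter, compound effects on promegestone-driven (1 nM) beta-lactamase expression are assessed after 16 hr using a fluorescent FRET substrate incubated 2 hr at room temperature.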

[15] = qHTS assay to identify small molecule agonists of the progesterone receptor (PR) signaling pathway - cell viability counter screen (AID 1346799); further: nearly all actives have a fitted effect of over 45% in size
How it was run: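 Here, 3,000 PR-UAS-bla HEK293T cells per well were treated with compounds for 16 hr after a 6 hr preincubation at 37C and 5% CO2; cell viability is the CellTiter-Glo luminescence signal.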

[16] = qHTS assay to identify small molecule antagonists of the TGF-beta/Smad signaling pathway - cell viability counter screen (AID 1346824; active means well fitted curve in the direction sought with a large enough effect in the repeat runs; an effect the other way counts as inactive or inconclusive; further: nearly all actives have a fitted effect of over 50% in size)
How it was run: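 Cytotoxicity counter-screen run in the same wells as the beta-lactamase Smad reporter read: CellTiter-Glo luminescence after 30 min at room temperature. HEK 293T SBE-bla cells had 5 hr compound exposure at 37 C with TGF-beta1 (0.25 ng/mL stock).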

[17] = qHTS assay to identify small molecule agonists of the TGF-beta/Smad signaling pathway - cell viability counter screen (AID 1346829; active means well fitted curve in the direction sought with a large enough effect in the repeat runs; an effect the other way counts as inactive or inconclusive; further: top concentration of the series differs between compounds; nearly all actives have a fitted effect of over 45% in size)
How it was run: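 Same-well cytotoxicity: CellTiter-Glo added after the 2 hr room-temperature beta-lactamase substrate step, luminescence measured 30 min later; cells had 5 hr of compound at 37 C.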

[18] = qHTS assay to identify small molecule agonists of the TGF-beta/Smad signaling pathway (AID 1346859; active means well fitted activation curve with a large enough effect in the signal ratio in the repeat runs, not every such curve was filed as active; the % refers to the signal ratio; further: series mostly up to about 77 µM)
How it was run: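 Each well held 4,000 SBE-bla HEK 293T cells incubated overnight before compound addition; 5 hr later the cleavable FRET substrate went on for 2 hr at room temperature, and fluorescence was read at two emissions.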

[19] = target: Thyrotropin-releasing hormone receptor (Homo sapiens) (UniProt P34981); assay: qHTS assay to identify small molecule antagonists of the thyrotropin-releasing hormone receptor (TRHR) signaling pathway (AID 1346877; active means well fitted inhibition curve with a large enough effect in the repeat runs, not every such curve was filed as active; further: series mostly up to about 51 µM)
Chain of Thyrotropin-releasing hormone receptor (Homo sapiens) (P34981 whole entry, looked up): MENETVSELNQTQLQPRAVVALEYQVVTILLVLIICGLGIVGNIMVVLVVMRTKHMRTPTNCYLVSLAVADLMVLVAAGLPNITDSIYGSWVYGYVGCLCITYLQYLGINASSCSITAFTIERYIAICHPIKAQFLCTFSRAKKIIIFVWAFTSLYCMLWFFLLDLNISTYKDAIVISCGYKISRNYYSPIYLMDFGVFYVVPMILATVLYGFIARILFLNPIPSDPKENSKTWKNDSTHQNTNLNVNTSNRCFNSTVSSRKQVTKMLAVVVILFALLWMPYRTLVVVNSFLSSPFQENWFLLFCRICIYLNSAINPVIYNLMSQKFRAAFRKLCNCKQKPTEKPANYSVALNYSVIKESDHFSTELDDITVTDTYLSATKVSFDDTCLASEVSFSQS
How it was run: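 TRHR-expressing HEK293 cells were seeded, cultured 18 h at 37 °C, then loaded with calcium dye for 2 h. Compounds were pre-incubated 5 min at room temperature before 1 nM TRH (final) was added, and kinetic fluorescence was recorded for 3 min.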

[20] = qHTS assay to identify small molecule antagonists of the progesterone receptor (PR) signaling pathway - cell viability counter screen (AID 1346798; active means well fitted curve in the direction sought with a large enough effect in the repeat runs; an effect the other way counts as inactive or inconclusive; further: series mostly up to about 92 µM; nearly all actives have a fitted effect of over 50% in size)
How it was run: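 Following a 4 hr attachment, PR-UAS-bla HEK293T cells in charcoal-stripped FBS medium were exposed to compounds with R5020 for 16 hr; CellTiter-Glo was added and luminescence read after 30 min at room temperature.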
On the % scale 0 is the no-effect control and ±100 the full control effect.

C=C(C)C1CCC(C)(O)CC1 (stereo not drawn)
inactive: outcome [1] | Potency [2] | Potency [3] | outcome [4] | Potency [5] | Potency [6] | Potency [7] | outcome [8] | outcome [9] | outcome [10] | outcome [11] | Potency [12] | Potency [13] | Potency [14] | Potency [15] | outcome [16] | outcome [17] | outcome [18] | outcome [19]

CNC(=O)[C@H]1O[C@@H](n2cnc3c(NCc4cc(Cl)ccc4OCc4cc(C)no4)ncnc32)[C@H](O)[C@@H]1N
inactive: outcome [1] | Potency [2] | Potency [3] | outcome [4] | Potency [5] | Potency [6] | Potency [7] | outcome [8] | outcome [9] | outcome [10] | outcome [11] | Potency [12] | Potency [13] | Potency [14] | Potency [20] | outcome [16] | outcome [17] | outcome [18] | outcome [19]

CN1CCN(CC(=O)N2c3ccccc3C(=O)Nc3cccnc32)CC1
inactive: activity change [1] 0.176% [at 8.39 µM] | activity change, negative = inhibition [2] 12.8% [at 8.39 µM] | activation [3] 7.01% [at 8.39 µM] | activity, negative = inhibition [4] 0.518% [at 8.39 µM] | activity change, negative = cytotoxicity [5] -6.25% [at 8.39 µM] | activity change, negative = cytotoxicity [6] 5.53% [at 8.39 µM] | activity change, negative = cytotoxicity [8] 9.64% [at 8.39 µM] | activation [9] 0.843% [at 8.39 µM] | cAMP activity change [10] -2.81% [at 8.39 µM] | activity change, negative = inhibition [11] 0.681% [at 8.39 µM] | activity change, negative = cytotoxicity [12] -1.63% [at 8.39 µM] | activation [13] -0.718% [at 8.39 µM] | activity change, negative = inhibition [14] 9.85% [at 8.39 µM] | activity change, negative = cytotoxicity [20] 1.84% [at 8.39 µM] | activity change, negative = cytotoxicity [15] -2.12% [at 8.39 µM] | viability change, negative = cytotoxic [16] -11.9% [at 6.97 µM] | activity change, negative = cytotoxicity [17] -15% [at 6.97 µM] | activation [18] -0.857% [at 6.97 µM]

CC(S)C(=O)NCC(=O)O (stereo not drawn)
inactive: outcome [1] | Potency [2] | Potency [3] | outcome [4] | Potency [5] | Potency [6] | Potency [7] | outcome [8] | outcome [10] | outcome [11] | Potency [13] | Potency [14] | Potency [20] | outcome [16] | outcome [17] | outcome [18] | outcome [19]

O=C(O)CCSSCCC(=O)O
inactive: outcome [1] | Potency [2] | Potency [3] | outcome [4] | Potency [5] | Potency [6] | Potency [7] | outcome [8] | outcome [9] | outcome [10] | outcome [11] | Potency [12] | Potency [13] | Potency [14] | Potency [20] | Potency [15] | outcome [16] | outcome [17] | outcome [18] | outcome [19]

CC(C)CCCC(C)(C)O
inactive: outcome [1] | Potency [2] | Potency [3] | outcome [4] | Potency [5] | Potency [6] | outcome [8] | outcome [9] | outcome [10] | outcome [11] | Potency [12] | Potency [13] | Potency [14] | Potency [20] | Potency [15] | outcome [16] | outcome [17]

CCCCCCCCSCC
inactive: outcome [1] | Potency [2] | Potency [3] | outcome [4] | Potency [5] | Potency [6] | outcome [8] | outcome [9] | outcome [10] | outcome [11] | Potency [12] | Potency [13] | Potency [14] | Potency [20] | Potency [15] | outcome [16] | outcome [17] | outcome [19]
